Experimental data taken from PubChem BioAssay (NCI).
About 83,000 compounds went through this panel and 20% of them were active in at least one assay; those are over-represented in the sample as a whole.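 For each line, cells grew in 96-well plates with the test compound present at a single concentration for 48 hours.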

How the values were obtained:
Assay in all cases: NCI-60 one-dose screen, 48 h (100 = growth as untreated, 0 = no growth, -100 = all killed); active = growth percent below 10; inactive = the rest
SR leukemia = settings: 10 µM
RPMI-8226 leukemia = settings: 10 µM
OVCAR-8 ovarian = settings: 10 µM
OVCAR-5 ovarian = settings: 10 µM
OVCAR-4 ovarian = settings: 10 µM
SK-OV-3 ovarian = settings: 10 µM
IGROV1 ovarian = settings: 10 µM
OVCAR-3 ovarian = settings: 10 µM
HS 578T breast = settings: 10 µM
NCI/ADR-RES ovarian = settings: 10 µM
T-47D breast = settings: 10 µM
BT-549 breast = settings: 10 µM
MDA-MB-435 melanoma = settings: 10 µM
SW-620 colon = settings: 10 µM
MCF7 breast = settings: 10 µM unless noted
HCT-116 colon = settings: 10 µM
HCC-2998 colon = settings: 10 µM
KM12 colon = settings: 10 µM

Measured: growth

CC1C(=O)c2ccccc2CC1C(=O)O (stereo not given)
inactive: SR leukemia 95.8% | RPMI-8226 leukemia 110% | OVCAR-8 ovarian 97% | OVCAR-5 ovarian 103% | OVCAR-4 ovarian 108% | SK-OV-3 ovarian 108% | IGROV1 ovarian 100% | OVCAR-3 ovarian 129% | HS 578T breast 119% | NCI/ADR-RES ovarian 102% | T-47D breast 102% | BT-549 breast 105% | MDA-MB-435 melanoma 108% | SW-620 colon 115% | MCF7 breast 99.3% | HCT-116 colon 110% | HCC-2998 colon 89.7% | KM12 colon 123%

O=S(=O)(O)c1ccc(O)c2ccccc12
inactive: SR leukemia 84.6% | RPMI-8226 leukemia 94.5% | OVCAR-8 ovarian 113% | OVCAR-5 ovarian 98.7% | OVCAR-4 ovarian 98.3% | SK-OV-3 ovarian 94.1% | IGROV1 ovarian 86.1% | OVCAR-3 ovarian 108% | HS 578T breast 102% | NCI/ADR-RES ovarian 98% | T-47D breast 99.4% | BT-549 breast 91.6% | MDA-MB-435 melanoma 113% | SW-620 colon 97.3% | MCF7 breast 94.3% | HCT-116 colon 98.4% | HCC-2998 colon 114% | KM12 colon 102%

O=C(O)c1cc([N+](=O)[O-])ccc1Cl
inactive: SR leukemia 88.4% | RPMI-8226 leukemia 88.8% | OVCAR-8 ovarian 96.1% | OVCAR-5 ovarian 104% | OVCAR-4 ovarian 107% | SK-OV-3 ovarian 106% | IGROV1 ovarian 117% | OVCAR-3 ovarian 115% | HS 578T breast 119% | NCI/ADR-RES ovarian 103% | T-47D breast 99.6% | BT-549 breast 97.1% | MDA-MB-435 melanoma 107% | SW-620 colon 98.5% | MCF7 breast 88% | HCT-116 colon 102% | HCC-2998 colon 97% | KM12 colon 95%

C/C(=C\c1cc(Cl)ccc1OCC(=O)O)[N+](=O)[O-]
inactive: SR leukemia 113% | RPMI-8226 leukemia 81.5% | OVCAR-8 ovarian 100% | OVCAR-5 ovarian 106% | OVCAR-4 ovarian 111% | SK-OV-3 ovarian 97.7% | IGROV1 ovarian 112% | OVCAR-3 ovarian 109% | HS 578T breast 93.5% | NCI/ADR-RES ovarian 102% | T-47D breast 85.9% | BT-549 breast 117% | MDA-MB-435 melanoma 105% | SW-620 colon 114% | MCF7 breast 90.4% | HCT-116 colon 109% | HCC-2998 colon 111% | KM12 colon 105%

O=[N+]([O-])c1ccc(N=Nc2ccccc2)cc1
inactive: SR leukemia 97.9% | RPMI-8226 leukemia 98% | OVCAR-8 ovarian 104% | OVCAR-5 ovarian 97.7% | OVCAR-4 ovarian 107% | SK-OV-3 ovarian 113% | IGROV1 ovarian 89.8% | OVCAR-3 ovarian 107% | HS 578T breast 119% | NCI/ADR-RES ovarian 94.8% | T-47D breast 87.4% | BT-549 breast 87.2% | MDA-MB-435 melanoma 110% | SW-620 colon 115% | MCF7 breast 109% | HCT-116 colon 97.1% | HCC-2998 colon 104% | KM12 colon 96.2%

CC1OC(Oc2c(-c3ccc(O)c(O)c3)oc3cc(O)cc(O)c3c2=O)C(O)C(O)C1O (stereo not given)
inactive: SR leukemia 106% | RPMI-8226 leukemia 105% | OVCAR-8 ovarian 106% | OVCAR-5 ovarian 108% | OVCAR-4 ovarian 105% | SK-OV-3 ovarian 108% | IGROV1 ovarian 107% | OVCAR-3 ovarian 103% | HS 578T breast 105% | NCI/ADR-RES ovarian 111% | T-47D breast 105% | BT-549 breast 109% | MDA-MB-435 melanoma 111% | SW-620 colon 99.8% | MCF7 breast 101% | HCT-116 colon 105% | KM12 colon 102%

O=[N+]([O-])c1cccc(N=Nc2ccc(O)cc2O)c1
inactive: SR leukemia 43.1% | RPMI-8226 leukemia 29.6% | OVCAR-8 ovarian 74.3% | OVCAR-5 ovarian 143% | OVCAR-4 ovarian 62.3% | SK-OV-3 ovarian 101% | IGROV1 ovarian 83.6% | OVCAR-3 ovarian 62.4% | HS 578T breast 72.7% | NCI/ADR-RES ovarian 88.8% | T-47D breast 54% | BT-549 breast 49.8% | MDA-MB-435 melanoma 87.3% | SW-620 colon 55.7% | MCF7 breast 84.3% | HCT-116 colon 14.3% | KM12 colon 90.9%

CN(c1ccccc1)c1ncnc2c1ncn2C
inactive: SR leukemia 98.2% | RPMI-8226 leukemia 106% | OVCAR-8 ovarian 102% | OVCAR-5 ovarian 121% | OVCAR-4 ovarian 103% | SK-OV-3 ovarian 105% | IGROV1 ovarian 118% | OVCAR-3 ovarian 111% | HS 578T breast 103% | NCI/ADR-RES ovarian 105% | T-47D breast 100% | BT-549 breast 101% | MDA-MB-435 melanoma 106% | SW-620 colon 97.9% | MCF7 breast 97.8% | HCT-116 colon 104% | KM12 colon 108%

CC(C)C(C#N)(C(C)C)C(C)C
inactive: SR leukemia 89.8% | RPMI-8226 leukemia 96.5% | OVCAR-8 ovarian 109% | OVCAR-5 ovarian 108% | OVCAR-4 ovarian 109% | SK-OV-3 ovarian 109% | IGROV1 ovarian 103% | OVCAR-3 ovarian 107% | HS 578T breast 106% | NCI/ADR-RES ovarian 104% | T-47D breast 104% | BT-549 breast 102% | MDA-MB-435 melanoma 96.3% | SW-620 colon 101% | MCF7 breast 97.7% | HCT-116 colon 103% | KM12 colon 103%

S=c1nn[nH]c2ccccc12
inactive: SR leukemia 92.2% | RPMI-8226 leukemia 117% | OVCAR-8 ovarian 103% | OVCAR-5 ovarian 105% | OVCAR-4 ovarian 114% | SK-OV-3 ovarian 99.8% | IGROV1 ovarian 97.7% | OVCAR-3 ovarian 111% | HS 578T breast 109% | NCI/ADR-RES ovarian 105% | T-47D breast 109% | BT-549 breast 106% | MDA-MB-435 melanoma 120% | SW-620 colon 113% | MCF7 breast 99.2% | HCT-116 colon 103% | KM12 colon 101%
